From PubChem BioAssay AID1159580 (chemical genetic matrix, 2015)
About 2,000 (36%) of roughly 5,500 compounds were called active. Roughly 18% stayed inconclusive and do not appear here. Cut-off read from the data, not from the text of the source: active = normalized growth mostly below about 0.91 (no sharp cut-off); inconclusive = no clear call, values can overlap the other calls; inactive = mostly above about 0.92. Some of the results follow.

Experiment: chemical genetic growth profiling, strain panel (AID 1159580);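 note: tested at 20 µM; growth read once vehicle control cultures reached saturation at 30 °C; 1 = growth at the plate median or of vehicle wells; lower values mean less growth of the strain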
Conditions: growth OD

Measured: normalized growth

CC1C[C@H]2CC(=O)[C@H]3CCCN4CCC[C@H]2[C@]34C1 (stereo partly specified)
inactive: S. cerevisiae deletion strains, locus YAL021C, strain ccr4, stronger effect = lower value 1.01 | S. cerevisiae deletion strains, locus YAL026C, strain drs2, stronger effect = lower value 1.01 | S. cerevisiae deletion strains, locus YAL030W, strain snc1, stronger effect = lower value 1 | S. cerevisiae deletion strains, locus YBL061C, strain skt5, stronger effect = lower value 1.01 | S. cerevisiae deletion strains, locus YBR009C, strain hhf1, stronger effect = lower value 1 | S. cerevisiae deletion strains, locus YBR021W, strain FUR4, stronger effect = lower value 0.996 | S. cerevisiae deletion strains, locus YBR023C, strain chs3, stronger effect = lower value 1.02 | S. cerevisiae deletion strains, locus YBR171W, strain sec66, stronger effect = lower value 0.996 | S. cerevisiae deletion strains, locus YBR229C, strain ROT2, stronger effect = lower value 1 | S. cerevisiae deletion strains, locus YBR231C, strain swc5, stronger effect = lower value 0.993 | S. cerevisiae deletion strains, locus YBR279W, strain paf1, stronger effect = lower value 1.02 | S. cerevisiae deletion strains, locus YCL011C, strain gbp2, stronger effect = lower value 1.02 | S. cerevisiae deletion strains, locus YCL016C, strain dcc1, stronger effect = lower value 1.02 | S. cerevisiae deletion strains, locus YCL029C, strain bik1, stronger effect = lower value 1.02 | S. cerevisiae deletion strains, locus YCL061C, strain MRC1, stronger effect = lower value 1.01 | S. cerevisiae deletion strains, locus YCL069W, strain vba3, stronger effect = lower value 1.01 | S. cerevisiae deletion strains, locus YCR088W, strain abp1, stronger effect = lower value 1.01 | S. cerevisiae deletion strains, locus YDL005C, strain med2, stronger effect = lower value 1.01 | S. cerevisiae deletion strains, locus YDL035C, strain GPR1, stronger effect = lower value 1.03 | S. cerevisiae deletion strains, locus YDL040C, strain nat1, stronger effect = lower value 1.01 | S. cerevisiae deletion strains, locus YDL074C, strain BRE1, stronger effect = lower value 1.03 | S. cerevisiae deletion strains, locus YDL101C, strain DUN1, stronger effect = lower value 1.02 | S. cerevisiae deletion strains, locus YDL134C, strain PPH21, stronger effect = lower value 1.01 | S. cerevisiae deletion strains, locus YDL185W, strain tfp1, stronger effect = lower value 1.02 | S. cerevisiae deletion strains, locus YDL192W, strain arf1, stronger effect = lower value 1.02 | S. cerevisiae deletion strains, locus YDR001C, strain nth1, stronger effect = lower value 1.01 | S. cerevisiae deletion strains, locus YDR069C, strain doa4, stronger effect = lower value 1.02 | S. cerevisiae deletion strains, locus YDR101C, strain arx1, stronger effect = lower value 1.03 | S. cerevisiae deletion strains, locus YDR137W, strain rgp1, stronger effect = lower value 1.03 | S. cerevisiae deletion strains, locus YDR150W, strain NUM1, stronger effect = lower value 1 | S. cerevisiae deletion strains, locus YDR159W, strain sac3, stronger effect = lower value 1 | S. cerevisiae deletion strains, locus YDR162C, strain NBP2, stronger effect = lower value 1.03 | S. cerevisiae deletion strains, locus YDR195W, strain ref2 0.993 | S. cerevisiae deletion strains, locus YDR297W, strain sur2, stronger effect = lower value 1 | S. cerevisiae deletion strains, locus YDR318W, strain mcm21, stronger effect = lower value 1.02 | S. cerevisiae deletion strains, locus YDR334W, strain swr1, stronger effect = lower value 1 | S. cerevisiae deletion strains, locus YDR335W, strain msn5, stronger effect = lower value 1.01 | S. cerevisiae deletion strains, locus YDR388W, stronger effect = lower value 1.01 | S. cerevisiae deletion strains, locus YDR392W, strain spt3, stronger effect = lower value 0.954 | S. cerevisiae deletion strains, locus YDR502C, strain sam2, stronger effect = lower value 1.01 | S. cerevisiae deletion strains, locus YEL003W, strain gim4, stronger effect = lower value 1.01 | S. cerevisiae deletion strains, locus YEL037C, strain rad23, stronger effect = lower value 1.01 | S. cerevisiae deletion strains, locus YEL061C, strain CIN8 (second series), stronger effect = lower value 1.01 | S. cerevisiae deletion strains, locus YEL061C, strain CIN8, stronger effect = lower value 1.01 | S. cerevisiae deletion strains, locus YER015W, strain faa2, stronger effect = lower value 1.02 | S. cerevisiae deletion strains, locus YER016W, strain bim1, stronger effect = lower value 1.01 | S. cerevisiae deletion strains, locus YER110C, stronger effect = lower value 1.02 | S. cerevisiae deletion strains, locus YER111C, strain swi4, stronger effect = lower value 1 | S. cerevisiae deletion strains, locus YER155C, strain BEM2 (second series), stronger effect = lower value 1.04 | S. cerevisiae deletion strains, locus YER155C, strain BEM2, stronger effect = lower value 0.989 | S. cerevisiae deletion strains, locus YER167W, strain BCK2, stronger effect = lower value 1.01 | S. cerevisiae deletion strains, locus YFR010W, strain ubp6, stronger effect = lower value 1.01 | S. cerevisiae deletion strains, locus YGL078C, strain dbp3, stronger effect = lower value 1.01 | S. cerevisiae deletion strains, locus YGL086W, strain mad1, stronger effect = lower value 1.02 | S. cerevisiae deletion strains, locus YGL167C, strain pmr1, stronger effect = lower value 1.01 | S. cerevisiae deletion strains, locus YGL173C, strain kem1, stronger effect = lower value 1.01 | S. cerevisiae deletion strains, locus YGL227W, strain vid30, stronger effect = lower value 1.01 | S. cerevisiae deletion strains, locus YGL240W, strain doc1, stronger effect = lower value 0.996 | S. cerevisiae deletion strains, locus YGL248W, strain PDE1, stronger effect = lower value 1.01 | S. cerevisiae deletion strains, locus YGL253W, strain hxk2, stronger effect = lower value 1 | S. cerevisiae deletion strains, locus YGR135W, strain pre9, stronger effect = lower value 1.01 | S. cerevisiae deletion strains, locus YGR252W, strain gcn5, stronger effect = lower value 0.999 | S. cerevisiae deletion strains, locus YHR013C, strain ard1, stronger effect = lower value 1.02 | S. cerevisiae deletion strains, locus YHR027C, strain rpn1, stronger effect = lower value 1 | S. cerevisiae deletion strains, locus YHR030C, strain SLT2, stronger effect = lower value 1 | S. cerevisiae deletion strains, locus YHR079C, strain IRE1 (second series), stronger effect = lower value 1.01 | S. cerevisiae deletion strains, locus YHR094C, strain hxt1, stronger effect = lower value 1.02 | S. cerevisiae deletion strains, locus YHR129C, strain ARP1, stronger effect = lower value 1.01 | S. cerevisiae deletion strains, locus YHR142W, strain chs7, stronger effect = lower value 1.02 | S. cerevisiae deletion strains, locus YHR200W, strain rpn10, stronger effect = lower value 1.02 | S. cerevisiae deletion strains, locus YIL066C, strain RNR3, stronger effect = lower value 1.01 | S. cerevisiae deletion strains, locus YIL073C, strain SPO22, stronger effect = lower value 1.06 | S. cerevisiae deletion strains, locus YIL125W, strain kgd1, stronger effect = lower value 1.02 | S. cerevisiae deletion strains, locus YIR030C, strain dcg1, stronger effect = lower value 1.02 | S. cerevisiae deletion strains, locus YJL092W, strain hpr5, stronger effect = lower value 1.01 | S. cerevisiae deletion strains, locus YJL095W, strain BCK1 (second series), stronger effect = lower value 1.01 | S. cerevisiae deletion strains, locus YJL095W, strain BCK1, stronger effect = lower value 1.04 | S. cerevisiae deletion strains, locus YJL115W, strain asf1, stronger effect = lower value 1.01 | S. cerevisiae deletion strains, locus YJL129C, strain trk1, stronger effect = lower value 1.02 | S. cerevisiae deletion strains, locus YJL134W, strain LCB3, stronger effect = lower value 0.994 | S. cerevisiae deletion strains, locus YJL154C, strain vps35, stronger effect = lower value 1.02 | S. cerevisiae deletion strains, locus YJL164C, strain tpk1, stronger effect = lower value 1.01 | S. cerevisiae deletion strains, locus YJL166W, strain qcr8, stronger effect = lower value 1.01 | S. cerevisiae deletion strains, locus YJL168C, strain set2, stronger effect = lower value 1.01 | S. cerevisiae deletion strains, locus YJL187C, strain SWE1 (second series), stronger effect = lower value 1.03 | S. cerevisiae deletion strains, locus YJL187C, strain SWE1, stronger effect = lower value 1 | S. cerevisiae deletion strains, locus YJR043C, strain POL32, stronger effect = lower value 1 | S. cerevisiae deletion strains, locus YKL009W, strain mrt4, stronger effect = lower value 1.03 | S. cerevisiae deletion strains, locus YKL068W, stronger effect = lower value 1.01 | S. cerevisiae deletion strains, locus YKL085W, strain MDH1 (second series), stronger effect = lower value 1 | S. cerevisiae deletion strains, locus YKL085W, strain MDH1, stronger effect = lower value 1 | S. cerevisiae deletion strains, locus YKL160W, strain elf1, stronger effect = lower value 1.02 | S. cerevisiae deletion strains, locus YKL190W, strain CNB1, stronger effect = lower value 0.989 | S. cerevisiae deletion strains, locus YKR001C, strain vps1, stronger effect = lower value 1.02 | S. cerevisiae deletion strains, locus YKR026C, strain gcn3, stronger effect = lower value 1.01 | S. cerevisiae deletion strains, locus YKR091W, strain srl3, stronger effect = lower value 1.02 | S. cerevisiae deletion strains, locus YLL001W, strain dnm1, stronger effect = lower value 1.01 | S. cerevisiae deletion strains, locus YLL026W, stronger effect = lower value 1 | S. cerevisiae deletion strains, locus YLL041C, strain sdh2, stronger effect = lower value 1.01 | S. cerevisiae deletion strains, locus YLR027C, strain aat2, stronger effect = lower value 1.01 | S. cerevisiae deletion strains, locus YLR039C, strain RIC1, stronger effect = lower value 1.04 | S. cerevisiae deletion strains, locus YLR058C, strain SHM2, stronger effect = lower value 1.02 | S. cerevisiae deletion strains, locus YLR102C, strain apc9, stronger effect = lower value 1.02 | S. cerevisiae deletion strains, locus YLR221C, strain rsa3, stronger effect = lower value 1.02 | S. cerevisiae deletion strains, locus YLR258W, strain gsy2, stronger effect = lower value 1.03 | S. cerevisiae deletion strains, locus YLR262C, strain YPT6 (second series), stronger effect = lower value 1.01 | S. cerevisiae deletion strains, locus YLR262C, strain YPT6, stronger effect = lower value 1.12 | S. cerevisiae deletion strains, locus YLR268W, strain sec22, stronger effect = lower value 1.04 | S. cerevisiae deletion strains, locus YLR320W, strain mms22, stronger effect = lower value 1.02 | S. cerevisiae deletion strains, locus YLR330W, strain CHS5, stronger effect = lower value 1 | S. cerevisiae deletion strains, locus YLR342W, strain FKS1 (second series), stronger effect = lower value 0.993 | S. cerevisiae deletion strains, locus YLR342W, strain FKS1, stronger effect = lower value 1.02 | S. cerevisiae deletion strains, locus YLR357W, strain rsc2, stronger effect = lower value 0.995 | S. cerevisiae deletion strains, locus YLR370C, strain arc18, stronger effect = lower value 1.02 | S. cerevisiae deletion strains, locus YLR371W, strain rom2, stronger effect = lower value 1.02 | S. cerevisiae deletion strains, locus YLR384C, strain iki3, stronger effect = lower value 1.02 | S. cerevisiae deletion strains, locus YLR418C, strain cdc73, stronger effect = lower value 1.02 | S. cerevisiae deletion strains, locus YML016C, strain PPZ1, stronger effect = lower value 1.01 | S. cerevisiae deletion strains, locus YML032C, strain rad52, stronger effect = lower value 1.01 | S. cerevisiae deletion strains, locus YML120C, strain ndi1, stronger effect = lower value 1.01 | S. cerevisiae deletion strains, locus YML124C, strain tub3, stronger effect = lower value 1.01 | S. cerevisiae deletion strains, locus YMR058W, strain fet3, stronger effect = lower value 1.01 | S. cerevisiae deletion strains, locus YMR078C, strain ctf18, stronger effect = lower value 1.03 | S. cerevisiae deletion strains, locus YMR125W, strain sto1, stronger effect = lower value 1.01 | S. cerevisiae deletion strains, locus YMR129W, stronger effect = lower value 1.01 | S. cerevisiae deletion strains, locus YMR205C, strain PFK2, stronger effect = lower value 1.02 | S. cerevisiae deletion strains, locus YMR223W, strain ubp8, stronger effect = lower value 1.02 | S. cerevisiae deletion strains, locus YMR231W, strain pep5, stronger effect = lower value 1 | S. cerevisiae deletion strains, locus YMR307W, strain GAS1, stronger effect = lower value 1.01 | S. cerevisiae deletion strains, locus YNL067W, strain RPL9B, stronger effect = lower value 1.03 | S. cerevisiae deletion strains, locus YNL071W, strain lat1, stronger effect = lower value 1.02 | S. cerevisiae deletion strains, locus YNL128W, strain TEP1, stronger effect = lower value 1.03 | S. cerevisiae deletion strains, locus YNL153C, strain GIM3, stronger effect = lower value 1.01 | S. cerevisiae deletion strains, locus YNL209W, strain ssb2, stronger effect = lower value 1.01 | S. cerevisiae deletion strains, locus YNL233W, strain BNI4, stronger effect = lower value 1.03 | S. cerevisiae deletion strains, locus YNL248C, strain rpa49, stronger effect = lower value 0.998 | S. cerevisiae deletion strains, locus YNL250W, strain rad50, stronger effect = lower value 1.05 | S. cerevisiae deletion strains, locus YNL271C, strain bni1, stronger effect = lower value 1.03 | S. cerevisiae deletion strains, locus YNL298W, strain CLA4, stronger effect = lower value 1.01 | S. cerevisiae deletion strains, locus YNL307C, strain MCK1, stronger effect = lower value 1.04 | S. cerevisiae deletion strains, locus YNL322C, strain KRE1 (second series), stronger effect = lower value 1 | S. cerevisiae deletion strains, locus YNL322C, strain KRE1, stronger effect = lower value 1 | S. cerevisiae deletion strains, locus YNR049C, strain mso1, stronger effect = lower value 1.03 | S. cerevisiae deletion strains, locus YNR052C, strain pop2, stronger effect = lower value 1.02 | S. cerevisiae deletion strains, locus YOL012C, strain htz1 1.55 | S. cerevisiae deletion strains, locus YOL147C, strain pex11, stronger effect = lower value 1.02 | S. cerevisiae deletion strains, locus YOR001W, strain rrp6, stronger effect = lower value 1.02 | S. cerevisiae deletion strains, locus YOR061W, strain CKA2, stronger effect = lower value 1.01 | S. cerevisiae deletion strains, locus YOR069W, strain VPS5, stronger effect = lower value 1.01 | S. cerevisiae deletion strains, locus YOR070C, strain gyp1, stronger effect = lower value 1.03 | S. cerevisiae deletion strains, locus YOR080W, strain dia2, stronger effect = lower value 1 | S. cerevisiae deletion strains, locus YOR083W, strain WHI5, stronger effect = lower value 1.02 | S. cerevisiae deletion strains, locus YOR106W, strain vam3, stronger effect = lower value 1.02 | S. cerevisiae deletion strains, locus YOR136W, strain idh2, stronger effect = lower value 1.03 | S. cerevisiae deletion strains, locus YOR144C, strain elg1, stronger effect = lower value 1 | S. cerevisiae deletion strains, locus YOR184W, strain ser1, stronger effect = lower value 1.01 | S. cerevisiae deletion strains, locus YOR265W, strain rbl2, stronger effect = lower value 1 | S. cerevisiae deletion strains, locus YOR270C, strain vph1, stronger effect = lower value 1.05 | S. cerevisiae deletion strains, locus YOR290C, strain snf2, stronger effect = lower value 1.01 | S. cerevisiae deletion strains, locus YOR316C, strain cot1, stronger effect = lower value 1.02 | S. cerevisiae deletion strains, locus YPL051W, strain arl3, stronger effect = lower value 1 | S. cerevisiae deletion strains, locus YPL055C, strain LGE1, stronger effect = lower value 1.03 | S. cerevisiae deletion strains, locus YPL078C, strain atp4, stronger effect = lower value 1.01 | S. cerevisiae deletion strains, locus YPL106C, strain sse1, stronger effect = lower value 0.997 | S. cerevisiae deletion strains, locus YPL240C, strain hsp82, stronger effect = lower value 0.998 | S. cerevisiae deletion strains, locus YPR119W, strain clb2, stronger effect = lower value 1.02 | S. cerevisiae deletion strains, locus YPR141C, strain kar3, stronger effect = lower value 1.02 | S. cerevisiae deletion strains, locus YPR163C, strain tif3, stronger effect = lower value 1.02 | S. cerevisiae deletion strains, locus YPR167C, strain met16, stronger effect = lower value 1.02 | S. cerevisiae deletion strains, strain wtn01, stronger effect = lower value 1.02 | S. cerevisiae strains, strain wild type, stronger effect = lower value 1.01
